9 compounds from PubChem BioAssay (NCI) can be followed below.

This is part of a sample that, as a whole, favours compounds with a hit. Of some 83,000 tested, about 20% had one in any assay.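 48-hour exposure, single concentration, 96-well plates; percent growth endpoint where 0 means no net growth. Active: below 10.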 A number with no mark means an inactive call. The source made the active and inactive calls.

What all share (experiment): NCI-60 one-dose screen, 48 h (100 = growth as untreated, 0 = no growth, -100 = all killed)
What all share (conditions): 10 µM

The subject of assay [1] is NCI-H23 lung.
The test system of assay [2] is NCI-H226 lung.
Assay [3] concerns NCI-H322M lung.
The subject of assay [4] is HOP-62 NSCLC.
The subject of assay [5] is NCI-H460 lung.
Assay [6] relates to NCI-H522 lung.
In assay [7] the test system is A549/ATCC NSCLC.
The test system of assay [8] is 786-0 renal.
Assay [9] has as its system COLO 205 colon.
Assay [10] has as its system DU-145 prostate.
For assay [11], the system named is K-562 leukemia.
Assay [12] deals with MALME-3M melanoma.
The subject of assay [13] is MDA-MB-231 breast.
For assay [14], the system named is RXF 393 renal.
Assay [15] concerns SF-268 CNS.
For assay [16], the system named is SF-295 CNS.
Assay [17] concerns SF-539 CNS.
The test system of assay [18] is UACC-257 melanoma.
Assay [19] relates to M14 melanoma.

As for `O=C1Cc2cc(O)ccc2O1`, the growth in [1] is 111%; in assay [2], 103%; in [3], 94.5%; in assay [4], 101%; in [5], 111%; in assay [6], 88.4%. For the same compound, the growth in assay [7] was 98.7%; in [8] it was 103%; in [9], 117%; in [10], 118%; in assay [11], 96.6%; in assay [12], 92.5%. The growth is 106% in assay [13]; 114% in assay [14]; 106% in assay [15]; 160% in assay [16]; 101% in [17]; 103% in assay [18]. For the same compound, the growth in [19] is 98.9%.

In the case of `C=CC(O)CCC` (stereo unspecified), the growth in assay [1] was 106%; in [2], 115%; in assay [3], 103%; in [4], 110%; in [5], 104%; in assay [6], 99.6%. Further, the growth in assay [7] was 91.5%; in assay [8] it was 105%; in [9], 119%; in [10], 112%; in [11], 104%; in assay [12], 106%. Also, the growth in [13] was 106%; in assay [14], 121%; in assay [15] it was 107%; in [16], 91.1%; in assay [17] it was 102%; in assay [18] it was 90.3%. The growth in [19] is 106%.

On to `NC(C(=O)O)C(O)c1ccco1` (stereo unspecified), for which the growth was 108% in assay [1]; 96.6% in assay [2]; 107% in assay [3]; 104% in assay [4]; 108% in assay [5]; 137% in [6]. The growth in [7] was 102%; in [8], 98.3%; in assay [9], 102%; in assay [10], 115%; in [11] it was 105%; in assay [12] it was 98.6%. Further, the growth in assay [13] was 117%; in assay [14], 105%; in assay [15], 116%; in [16] it was 108%; in [17], 110%; in assay [18] it was 102%. For the same compound, the growth in assay [19] is 105%.

For the compound `CNS(=O)(=O)c1ccc(Cl)c(Cl)c1`, the growth is 110% in [1]; 86.4% in assay [2]; 103% in [3]; 82.3% in assay [4]; 109% in assay [5]; 97.8% in [6]. Further, the growth in assay [7] was 104%; in assay [8], 85.9%; in assay [9], 114%; in [10], 111%; in [11], 99.5%; in [12], 111%. The growth in assay [13] was 98.2%; in [14], 99.7%; in assay [15], 96.1%; in assay [16] it was 101%; in [17] it was 91.7%; in [18] it was 124%. In [19], the growth is 98.5%.

Regarding `CCNCCCCNCCCCNCCCCNCCCCNCC`, the growth in [1] was 49.5%; in assay [2], 134%; in assay [3], 42.1%; in [4], 113%; in assay [5], 76.1%; in [6] it was 87.3%. Moreover, the growth is 54.4% in assay [7]; 150% in assay [8]; 69.1% in assay [9]; 82.1% in assay [10]; 61% in [11]; -12.6% (active) in assay [12]. For the same compound, the growth was 109% in assay [13]; 81.7% in assay [14]; 138% in [15]; 62.3% in assay [16]; 122% in assay [17]; 30.7% in assay [18]. Also, in assay [19], the growth was 66.9%.

As to `Cc1ccc(C(=O)N/N=C/c2ccc3c(c2)OCO3)cc1`, the growth was 91% in assay [1]; 101% in [2]; 98.8% in [3]; 97.5% in assay [4]; 96.6% in assay [5]; 80.9% in [6]. In addition, the growth in [7] is 97.7%; in [8], 99.8%; in assay [9], 113%; in [10], 112%; in assay [11], 73.3%; in [12] it was 108%. Moreover, the growth was 90.5% in assay [13]; 102% in [14]; 96% in [15]; 115% in assay [16]; 103% in assay [17]; 115% in [18]. Besides, the growth in [19] was 93%.

For the compound `N#CC1(Nc2ccc3c4c(cccc24)CC3)CCCCC1`, the growth was 93.5% in [1]; 81.8% in [2]; 85.1% in [3]; 92.9% in assay [4]; 105% in assay [5]; 63.3% in assay [6]. Also, the growth was 95% in assay [7]; 106% in [8]; 94.7% in [9]; 103% in assay [10]; 89.7% in assay [11]; 93.1% in assay [12]. Moreover, the growth in assay [13] is 99.8%; in assay [14] it was 89.8%; in assay [15], 97%; in assay [16], 98.8%; in assay [17] it was 108%; in [18], 92.9%. Moreover, the growth in assay [19] was 113%.

With `Oc1ccc(O)cc1`, the growth in assay [1] was 96.3%; in [2] it was 110%; in [3], 106%; in assay [4] it was 106%; in assay [5] it was 113%; in assay [6], -40.8% (active). For the same compound, the growth in assay [7] is 102%; in assay [8], 114%; in assay [9] it was 112%; in assay [10], 105%; in assay [11], 98.1%; in [12] it was 102%. The growth in [13] is 109%; in [14] it was 135%; in [15], 106%; in [16], 114%; in assay [17], 90.1%; in [18], 97.8%. The growth in assay [19] was 108%.

`NC(=O)NC(=O)c1ccc(Cl)cc1`: the growth in assay [1] was 103%; in assay [2], 102%; in assay [3], 94.3%; in assay [4], 94.4%; in assay [5] it was 108%; in [6] it was 79.5%. The growth in [7] was 108%; in assay [8], 99.6%; in [9], 105%; in [10], 116%; in [11], 101%; in assay [12], 92%. Moreover, the growth in assay [13] is 48.2%; in assay [14] it was 131%; in [15], 113%; in [16], 112%; in assay [17], 104%; in [18], 107%. For the same compound, the growth in [19] is 96.1%.
